Experimental data: the antibiotic and cytotoxicity screens of Wong et al. (2023)
The whole screen tested about 39,000 compounds, of which about 3,300 (8.5%) were called active. Only a selection was taken, and actives are over-represented in it overall.

Each molecule was assayed on HepG2 (assay: cytotoxicity call (relative viability < 0.9)). Details: 10 µM.

| SMILES | cytotoxicity call |
| --- | --- |
| C[C@H]1CN([C@@H](C)CO)C(=O)c2cc(NC(=O)Cc3cn(C)c4ccccc34)ccc2O[C@H]1CN(C)Cc1ccc(Cl)c(Cl)c1 | inactive |
| C[C@@H]1CN([C@H](C)CO)S(=O)(=O)c2ccc(-c3cccc(C#N)c3)cc2O[C@H]1CN(C)C(=O)c1ccncc1 | inactive |
| C[C@H](CO)N1C[C@H](C)[C@H](CN(C)S(=O)(=O)c2cccs2)Oc2ccc(NC(=O)Cn3cnnn3)cc2C1=O | inactive |
| C[C@H]1CN([C@@H](C)CO)C(=O)Cc2cc(NC(=O)Nc3ccc(C(F)(F)F)cc3)ccc2O[C@H]1CN(C)Cc1ccc(Cl)c(Cl)c1 | active |
| COc1ccc2c(c1)n(CCN)c(=O)n2C(=O)[C@@H]1C[C@H](C)CC[C@H]1C(C)C | active |
| C[C@@H]1CN([C@@H](C)CO)C(=O)c2cc(NC(=O)Nc3cccc4ccccc34)ccc2O[C@@H](C)CCCCO[C@@H]1CN(C)S(=O)(=O)c1ccc(Cl)cc1 | inactive |
| COc1ccc(S(=O)(=O)Nc2ccc3c(c2)C(=O)N([C@@H](C)CO)C[C@@H](C)[C@@H](CN(C)CC2CC2)O3)cc1 | inactive |
| C[C@H]1CN([C@@H](C)CO)C(=O)c2cc(NS(=O)(=O)c3ccccc3)ccc2O[C@@H]1CN(C)Cc1ccncc1 | inactive |
| CCOC(=O)N(C)C[C@H]1OCc2cnnn2CCCC(=O)N([C@@H](C)CO)C[C@H]1C | inactive |
| C[C@H](CO)N1C[C@H](C)[C@@H](CN(C)C(=O)N[C@H](C)c2ccccc2)OCc2ccccc2-c2c(n(C)c3ccccc23)C1=O | inactive |
| COc1ccc2c3c(n(c2c1)C)[C@@H](CO)N(CC1CCOCC1)C[C@]13CN(C1)C(=O)c1cccc(c1)F | inactive |
| C[C@@H]1CCCCO[C@@H](CN(C)S(=O)(=O)c2cccs2)[C@@H](C)CN([C@@H](C)CO)C(=O)c2cc(NC(=O)NC3CCCCC3)ccc2O1 | inactive |
| O=c1nc[nH]c2c1ncn2[C@@H]1C[C@@H](O)[C@H](CO)O1 | inactive |
| C[C@@H]1CN([C@H](C)CO)C(=O)c2cccc(NC(=O)c3cnccn3)c2O[C@@H]1CN(C)Cc1ccc2c(c1)OCO2 | inactive |
| COc1ccc(C(=O)Nc2ccc3c(c2)C(=O)N(C)[C@H]2CC[C@@H](CC(=O)NCC4CC4)O[C@H]2CO3)cc1 | inactive |
| CC(C)C[C@H]1NC(=O)[C@@H](CCCN)NC(=O)[C@H](C(C)C)NC(=O)[C@H]2CCCN2C(=O)[C@@H](Cc2ccccc2)NC(=O)[C@@H](CC(C)C)NC(=O)[C@@H](CCCN)NC(=O)[C@H](C(C)C)NC(=O)[C@H]2CCCN2C(=O)[C@@H](Cc2ccccc2)NC1=O | active |
